Experimental findings from PubChem BioAssay (NCATS) are described below.

Experiment [1] addresses Estrogen receptor (Homo sapiens) (UniProt P03372). The experiment in a line: qHTS assay for small molecule agonists of estrogen receptor alpha signaling (AID 588514; calls by dose curve;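 also: 0% = vehicle only and 100% = reference agonist; nearly all actives have a fitted effect of over 70% in size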). In a few lines:
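ER-alpha-UAS-bla GripTite HEK 293 cells in medium with 2% charcoal/dextran-treated FBS were treated with compound titrations at 37 C for 18 hrs; beta-lactamase reporter read by CCF4 fluorescence after 2 hrs at RT.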
(In general: Quantitative high-throughput screening tests each substance at several concentrations.)

Experiment [2] concerns the target Glucocorticoid receptor (Homo sapiens) (UniProt P04150). In words: qHTS assay for small molecule agonists of glucocorticoid receptor signaling (AID 588532; active = well fitted curve in the direction sought with a large enough effect in the signal ratio, with a control signal flat; the % refers to the signal ratio;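 also: 100% = dexamethasone at 0.1 µM and 0% = DMSO only wells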). Particulars: HeLa MMTV-bla, beta-lactamase ratio, agonist, 18 h; activation: stronger effect = higher value, percent of dexamethasone control, DMSO zero. In a few lines:
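MMTV-bla HeLa, beta-lactamase reporter; medium with 1% charcoal/dextran-stripped FBS; cpds up to 92 uM, 18 h, 37 C; CCF4 readout 460/530 nm; Hill fit → EC50, efficacy vs 0.1 uM dexamethasone = 100%.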

For experiment [3] the target is unchanged. In words: qHTS assay for small molecule antagonists of glucocorticoid receptor signaling (AID 588533; active = well fitted inhibition curve with a large enough effect in the signal ratio, with a control signal flat, not every such curve was filed as active; the % refers to the signal ratio;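 also: cells stimulated with 2 nM dexamethasone as agonist; % is scaled to controls: 0 for no effect and ±100 for the full control effect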). The procedure, abridged: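 Antagonist-mode qHTS: compound titrations added to GRE-bla HeLa cells, then dexamethasone 2 nM final; 18 h, 37 C. CCF4 FRET fluorescence normalized to dexamethasone and DMSO; IC50 from Hill fit.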
Experiment [4] addresses Peroxisome proliferator-activated receptor delta (Homo sapiens) (UniProt Q03181). The experiment in a line: qHTS assay for small molecule agonists of peroxisome proliferator-activated receptor delta signaling (AID 588534; calls by dose curve;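 also: 0% = DMSO basal wells and 100% = positive control agonist at 10 µM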). In a few lines: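 Cell-based beta-lactamase reporter assay run in agonist mode: cells seeded and incubated 5 hrs at 37 C, compounds added and incubated 18 hrs at 37 C. CCF4 dye fluorescence read after 2 hrs at RT; EC50 and efficacy from Hill fits.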

Experiment [5] concerns the target Peroxisome proliferator-activated receptor gamma (Homo sapiens) (UniProt P37231). In words: qHTS assay for small molecule agonists of peroxisome proliferator-activated receptor gamma signaling (AID 588536; active = well fitted curve in the direction sought with a large enough effect in the signal ratio, with a control signal flat, not every such curve was filed as active; the % refers to the signal ratio;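 also: 0% = DMSO basal wells and 100% = rosiglitazone at 2 µM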). The procedure, abridged:
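PPAR-gamma-UAS-bla HEK293 cells in medium with 1% charcoal/dextran-treated FBS were exposed to compounds for 16 h at 37 C. Beta-lactamase activity was read with CCF4 substrate (405 nm excitation, 460/530 nm emission).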

In experiment [6] the target is Retinoic acid receptor RXR-alpha (Homo sapiens) (UniProt P19793). In words: qHTS assay for small molecule agonists of retinoid X receptor alpha signaling (AID 588544; calls by dose curve;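 also: 0% = DMSO basal wells and 100% = reference agonist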).
Sequence of Retinoic acid receptor RXR-alpha (Homo sapiens) (P19793 whole entry, looked up): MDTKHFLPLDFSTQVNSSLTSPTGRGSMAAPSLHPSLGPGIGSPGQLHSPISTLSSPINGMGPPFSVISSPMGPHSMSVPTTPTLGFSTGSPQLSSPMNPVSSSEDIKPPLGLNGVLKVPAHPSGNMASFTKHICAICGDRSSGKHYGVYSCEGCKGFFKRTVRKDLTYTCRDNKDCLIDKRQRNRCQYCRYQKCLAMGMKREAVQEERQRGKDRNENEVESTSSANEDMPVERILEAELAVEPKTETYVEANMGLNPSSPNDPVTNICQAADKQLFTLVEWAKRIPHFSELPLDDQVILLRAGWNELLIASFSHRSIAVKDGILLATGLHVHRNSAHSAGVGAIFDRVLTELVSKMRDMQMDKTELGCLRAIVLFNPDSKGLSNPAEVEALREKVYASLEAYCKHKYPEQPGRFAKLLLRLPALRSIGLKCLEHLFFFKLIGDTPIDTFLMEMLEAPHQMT
The target in experiment [7] is Thyroid hormone receptor beta (Homo sapiens) (UniProt P10828). In words: qHTS assay for small molecule agonists of thyroid hormone receptor beta signaling (AID 588545; calls by dose curve;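 also: 0% = DMSO only and 100% = 10 nM T3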). The procedure, abridged: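 TR-UAS-bla GripTite HEK 293 cells (2500/well, medium with 2% charcoal/dextran FBS) were treated in agonist mode for 18 h at 37 C, titrated. Beta-lactamase was read by CCF4 ratio after 2 h; normalized to 10 nM T3 (100%) and DMSO, Hill-fitted for EC50 and efficacy.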
Sequence of Thyroid hormone receptor beta (Homo sapiens) (P10828 whole entry, looked up): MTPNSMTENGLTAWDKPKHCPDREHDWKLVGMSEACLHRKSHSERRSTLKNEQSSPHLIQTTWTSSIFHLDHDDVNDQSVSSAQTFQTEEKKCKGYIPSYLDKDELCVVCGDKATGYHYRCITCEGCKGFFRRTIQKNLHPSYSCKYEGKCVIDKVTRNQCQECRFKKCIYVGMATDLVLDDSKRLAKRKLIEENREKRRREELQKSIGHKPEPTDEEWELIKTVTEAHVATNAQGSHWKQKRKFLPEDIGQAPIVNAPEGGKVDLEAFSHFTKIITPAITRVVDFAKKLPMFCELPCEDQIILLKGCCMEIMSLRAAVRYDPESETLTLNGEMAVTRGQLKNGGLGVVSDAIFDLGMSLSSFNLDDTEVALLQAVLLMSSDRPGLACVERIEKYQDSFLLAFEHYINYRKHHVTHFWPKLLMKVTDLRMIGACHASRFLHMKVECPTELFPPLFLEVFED

The nature of experiment [8]: qHTS assay for small molecule antagonists of retinoid X receptor alpha signaling (AID 588546; active = well fitted inhibition curve with a large enough effect in the signal ratio, with a control signal flat, not every such curve was filed as active; the % refers to the signal ratio;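 also: cells stimulated with 9-cis-retinoic acid as agonist; % is scaled to controls: 0 for no effect and ±100 for the full control effect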). Particulars: HEK293T RXRa-UAS-bla, beta-lactamase ratio, antagonist mode; measured here: W530 green channel, cytotoxicity proxy. In a few lines:
(§1)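 Beta-lactamase reporter inhibition, read as CCF4 fluorescence ratio (ex 405, em 460/530 nm) after 2 h at RT. HEK293T UAS-bla cells, 2500/well, were stimulated with 9-cis-RA at 500 or 100 nM final alongside test compound for 18 h at 37 C.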

Experiment [9] deals with Retinoic acid receptor RXR-alpha (Homo sapiens) (UniProt P19793). The description is as above. Particulars: HEK293T RXRa-UAS-bla, beta-lactamase ratio, antagonist mode. In a few lines: as §1
Experiment [10] can be described thus: qHTS assay for small molecule activators of the p53 signaling pathway (AID 651743; active = well fitted activation curve with a large enough effect in the signal ratio, not every such curve was filed as active; the % refers to the signal ratio; also: series mostly up to about 92 µM; % of control where 0% means no effect). Particulars: HCT-116 p53RE-bla, beta-lactamase FRET ratio, 16 h; activation: stronger effect = higher value. The procedure, abridged: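 p53RE-bla HCT-116 cells with a stably integrated beta-lactamase reporter under p53 response elements were plated, rested 5 hours at 37 C/5% CO2, then exposed to compounds in DMSO for 16 hours at 37 C. LiveBLAzer B/G FRET substrate was read after 2 hours at room temperature.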

Experiment [11] in a line: qHTS assay for environmental chemicals that activate the Aryl hydrocarbon Receptor (AhR) signaling pathway (AID 651777). Also: nearly all actives have a fitted effect of over 15% in size. Also: potency is read from the fitted curve at half-maximal effect. As to activation: % of control where 0% means no effect. Particulars: 1A2-DRE human hepatoma cells, luciferase, 24 h; activation: stronger effect = higher value. In a few lines:
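Luminescence (One-Glo, 30 min, room temperature) reports AhR-driven luciferase in stably transfected human hepatoma cells bearing DRE and CYP1A2 promoter. Cells (1,200/well) were treated with compound for 24 hr at 37 C in qHTS format.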

The target in experiment [12] is Peroxisome proliferator-activated receptor alpha (Homo sapiens) (UniProt Q07869). The experiment in a line: qHTS assay for small molecule agonists of the peroxisome proliferator-activated receptor alpha (PPARalpha) signaling pathway (AID 651778). Also: % of control where 0% means no effect. Particulars: PathHunter PPARalpha complementation, chemiluminescence, 6 h; max response: stronger effect = higher value. In a few lines:
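Cells plated at 2,000/well and held overnight at 37 C, 5% CO2, then compound added by pin tool for 6 hr; after PathHunter detection reagent and 60 min at room temperature, chemiluminescence from enzyme complementation was read.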

Experiment [13] in a line: qHTS assay for small molecule agonists of the antioxidant response element (ARE) signaling pathway measured by Nrf2-dependant transcriptional activity - cell viability counter screen (AID 720653; active = well fitted curve in the direction sought with a large enough effect in the repeat runs; an effect the other way counts as inactive or inconclusive; also: % is scaled to controls: 0 for no effect and ±100 for the full control effect). Particulars: ARE-bla HepG2 viability, CellTiter-Glo ATP luminescence, 16 h; max response: stronger effect = lower value. In a few lines: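 ARE-bla HepG2 cells (2,000/well) rested 5 hrs at 37C/5% CO2, then exposed to compounds in DMSO for 16 hrs. Viability was read in the same wells as intracellular ATP by luminescence, 30 min at room temperature after reagent addition.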

Experiment [14] is described as follows: qHTS assay for cell viability of HEK293 cells (AID 743288). Also: % is scaled to controls: 0 for no effect and ±100 for the full control effect; nearly all actives have a fitted effect of over 50% in size. Particulars: ATP luminescence (CellTiter-Glo), 18 h; max response: stronger effect = lower value. In a few lines:
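Parental HEK293 cells were seeded at 2,000 cells/well, rested at least 5 h at 37 C, then exposed to compounds in DMSO for 18 h at 37 C. Viability was read as ATP-dependent luciferase luminescence after 30 min at room temperature.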

Experiment [15] addresses Thyroid hormone receptor beta (Homo sapiens) (UniProt P10828). In words: qHTS assay for small molecule antagonists of thyroid hormone receptor beta signaling (AID 588547; active = well fitted inhibition curve with a large enough effect in the signal ratio, with a control signal flat, not every such curve was filed as active; the % refers to the signal ratio;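 also: cells stimulated with 0.4 nM T3 agonist during compound exposure; series mostly up to about 77 µM; % is scaled to controls: 0 for no effect and ±100 for the full control effect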). Particulars: TR-UAS-bla HEK293, beta-lactamase ratio, antagonist mode, 18 h. The procedure, abridged:
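TR-UAS-bla GripTite HEK293 cells in 2% charcoal/dextran FBS medium were preincubated 4 h at 37 C, given compound (0.59 nM to 92 uM) plus 0.4 nM T3 (final) for 18 h, then CCF4 for 2 h at RT; Hill fit gave IC50.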

Experiment [16] in a line: qHTS assay for cell viability of the p53RE-bla HCT-116 cell line (AID 743292). Also: nearly all actives have a fitted effect of over 55% in size. Also: potency is read from the fitted curve at half-maximal effect. In a few lines: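 ATP-based luminescent viability (CellTiter-Glo, 30 min RT) after 16 h compound treatment at 37 C of p53RE-bla HCT-116 cells, seeded at 4,000 cells/well and rested 5 h before dosing.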
The nature of experiment [17]: qHTS assay for small molecule agonists of the antioxidant response element (ARE) signaling pathway measured by Nrf2-dependant transcriptional activity (AID 720636; active = well fitted curve in the direction sought with a large enough effect in the repeat runs; an effect the other way counts as inactive or inconclusive; also: % of control where 0% means no effect). The procedure, abridged: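 Nrf2-dependent transcription read as ONE-Glo luciferase signal from ARE-luc HepG2 reporter cells after 16 hr compound treatment at 37 C, 5% CO2, in assay medium with 1% dialyzed FBS.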

Experiment [18] can be described thus: qHTS assay for small molecule antagonists of peroxisome proliferator-activated receptor delta signaling (AID 588535; active = well fitted inhibition curve with a large enough effect in the signal ratio, with a control signal flat, not every such curve was filed as active; the % refers to the signal ratio;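 as to max response: cells co-treated with a PPAR-delta agonist as stimulator during compound exposure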). Particulars: HEK293T PPARd-UAS-bla, beta-lactamase FRET ratio, 18 h; 460 nm channel. The procedure, abridged: (§2)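 GeneBLAzer PPAR-delta-UAS-bla HEK293T cells in medium with 2% charcoal/dextran FBS were preincubated 5 hrs at 37 C, then given compounds, incubated 18 hrs at 37 C, and read by CCF4 beta-lactamase fluorescence; IC50 from Hill fits.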

The target of experiment [19] is Peroxisome proliferator-activated receptor delta (Homo sapiens) (UniProt Q03181). The experiment is described as above. The procedure, abridged:
as §2

Experiment [20] addresses Nuclear receptor subfamily 1 group I member 2 (Rattus norvegicus) (UniProt Q9R1A7). In words: qHTS assay for small molecule activators of the rat pregnane X receptor (rPXR) signaling pathway (AID 651751; call rule not given here; also: 0% is about no effect). Particulars: rPXR reporter cells, luciferase (One-Glo), 24 h.

Results filed as inconclusive are left out. The source made the active and inactive calls. Unless noted, calls follow the shape of the dose curve; as a rule, active = well fitted curve in the direction sought with a large enough effect; inconclusive = small, poorly fitted or top-dose-only effect, or another doubt; inactive = no such curve, though single readings can be large; an effect the other way counts as inactive or inconclusive.

Sequence of Peroxisome proliferator-activated receptor delta (Homo sapiens) (Q03181 whole entry, looked up): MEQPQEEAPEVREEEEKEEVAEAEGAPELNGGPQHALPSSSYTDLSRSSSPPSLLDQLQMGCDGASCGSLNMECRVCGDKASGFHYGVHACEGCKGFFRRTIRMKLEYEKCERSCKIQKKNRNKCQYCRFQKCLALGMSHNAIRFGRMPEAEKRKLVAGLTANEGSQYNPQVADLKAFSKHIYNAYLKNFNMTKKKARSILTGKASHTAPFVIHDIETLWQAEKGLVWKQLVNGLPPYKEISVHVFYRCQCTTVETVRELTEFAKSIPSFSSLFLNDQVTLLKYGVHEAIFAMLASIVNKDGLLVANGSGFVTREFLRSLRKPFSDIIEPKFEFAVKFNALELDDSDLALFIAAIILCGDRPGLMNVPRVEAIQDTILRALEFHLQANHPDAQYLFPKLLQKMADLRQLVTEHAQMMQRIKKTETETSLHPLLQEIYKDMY
Sequence of Estrogen receptor (Homo sapiens) (P03372 whole entry, looked up): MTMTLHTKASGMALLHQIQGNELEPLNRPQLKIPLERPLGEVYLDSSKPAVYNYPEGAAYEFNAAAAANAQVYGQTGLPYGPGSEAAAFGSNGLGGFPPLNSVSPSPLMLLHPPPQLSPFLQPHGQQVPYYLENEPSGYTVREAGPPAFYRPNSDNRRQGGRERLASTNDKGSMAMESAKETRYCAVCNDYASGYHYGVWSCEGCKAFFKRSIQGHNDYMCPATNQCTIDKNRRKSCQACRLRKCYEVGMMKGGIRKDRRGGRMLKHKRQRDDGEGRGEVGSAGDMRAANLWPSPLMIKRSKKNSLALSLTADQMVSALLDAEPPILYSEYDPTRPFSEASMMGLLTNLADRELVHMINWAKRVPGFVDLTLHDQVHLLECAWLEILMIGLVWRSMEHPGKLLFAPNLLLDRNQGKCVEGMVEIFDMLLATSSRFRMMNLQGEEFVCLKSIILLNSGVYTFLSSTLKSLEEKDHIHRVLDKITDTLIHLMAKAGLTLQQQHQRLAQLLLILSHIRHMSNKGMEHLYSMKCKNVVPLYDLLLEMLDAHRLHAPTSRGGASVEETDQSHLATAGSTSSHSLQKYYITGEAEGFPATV
Sequence of Peroxisome proliferator-activated receptor gamma (Homo sapiens) (P37231 whole entry, looked up): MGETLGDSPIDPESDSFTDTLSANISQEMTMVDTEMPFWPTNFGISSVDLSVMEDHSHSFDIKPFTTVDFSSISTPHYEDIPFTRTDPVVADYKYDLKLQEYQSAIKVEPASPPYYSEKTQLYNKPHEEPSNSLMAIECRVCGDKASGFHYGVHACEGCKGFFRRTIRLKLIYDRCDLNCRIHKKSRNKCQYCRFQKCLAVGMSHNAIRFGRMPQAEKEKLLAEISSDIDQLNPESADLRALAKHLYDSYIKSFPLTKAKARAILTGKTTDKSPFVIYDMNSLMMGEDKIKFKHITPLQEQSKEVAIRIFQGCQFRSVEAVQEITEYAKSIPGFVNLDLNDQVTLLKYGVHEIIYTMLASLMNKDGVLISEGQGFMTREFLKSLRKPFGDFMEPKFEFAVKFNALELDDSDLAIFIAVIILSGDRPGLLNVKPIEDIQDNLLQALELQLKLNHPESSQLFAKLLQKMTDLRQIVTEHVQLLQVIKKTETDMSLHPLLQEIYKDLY
Sequence of Peroxisome proliferator-activated receptor alpha (Homo sapiens) (Q07869 whole entry, looked up): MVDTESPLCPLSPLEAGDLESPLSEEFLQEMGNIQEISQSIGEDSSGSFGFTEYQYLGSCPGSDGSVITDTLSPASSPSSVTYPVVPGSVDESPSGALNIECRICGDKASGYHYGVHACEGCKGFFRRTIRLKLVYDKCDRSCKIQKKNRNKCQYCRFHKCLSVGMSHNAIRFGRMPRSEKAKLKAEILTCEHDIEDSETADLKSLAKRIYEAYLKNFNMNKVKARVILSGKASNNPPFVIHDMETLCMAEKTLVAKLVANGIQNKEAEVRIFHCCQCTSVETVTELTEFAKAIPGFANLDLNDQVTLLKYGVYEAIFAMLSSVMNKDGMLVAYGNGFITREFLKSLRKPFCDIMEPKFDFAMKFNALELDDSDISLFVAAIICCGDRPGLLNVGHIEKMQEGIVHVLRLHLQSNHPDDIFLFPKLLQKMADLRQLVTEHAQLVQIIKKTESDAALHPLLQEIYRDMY
Sequence of Glucocorticoid receptor (Homo sapiens) (P04150 whole entry, looked up): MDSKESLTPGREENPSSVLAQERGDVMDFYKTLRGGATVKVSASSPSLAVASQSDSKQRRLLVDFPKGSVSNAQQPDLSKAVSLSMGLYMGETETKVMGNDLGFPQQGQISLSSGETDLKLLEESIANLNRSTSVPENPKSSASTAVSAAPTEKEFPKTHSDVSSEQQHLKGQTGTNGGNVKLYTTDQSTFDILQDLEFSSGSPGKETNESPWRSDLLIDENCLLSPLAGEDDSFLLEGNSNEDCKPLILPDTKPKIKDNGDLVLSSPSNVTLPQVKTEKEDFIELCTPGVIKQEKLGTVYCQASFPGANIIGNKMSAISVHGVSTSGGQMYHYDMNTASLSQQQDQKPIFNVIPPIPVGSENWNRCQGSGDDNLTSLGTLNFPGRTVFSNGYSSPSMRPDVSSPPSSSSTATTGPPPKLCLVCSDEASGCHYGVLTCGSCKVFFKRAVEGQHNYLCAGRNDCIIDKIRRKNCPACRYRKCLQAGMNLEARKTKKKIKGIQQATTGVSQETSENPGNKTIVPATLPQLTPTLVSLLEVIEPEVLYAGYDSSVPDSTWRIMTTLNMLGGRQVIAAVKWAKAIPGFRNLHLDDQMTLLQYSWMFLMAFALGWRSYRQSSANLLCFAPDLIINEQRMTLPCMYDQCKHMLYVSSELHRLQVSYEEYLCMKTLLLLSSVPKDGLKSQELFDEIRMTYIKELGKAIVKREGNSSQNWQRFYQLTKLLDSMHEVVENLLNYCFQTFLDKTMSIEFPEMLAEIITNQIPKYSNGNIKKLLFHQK
Sequence of Nuclear receptor subfamily 1 group I member 2 (Rattus norvegicus) (Q9R1A7 whole entry, looked up): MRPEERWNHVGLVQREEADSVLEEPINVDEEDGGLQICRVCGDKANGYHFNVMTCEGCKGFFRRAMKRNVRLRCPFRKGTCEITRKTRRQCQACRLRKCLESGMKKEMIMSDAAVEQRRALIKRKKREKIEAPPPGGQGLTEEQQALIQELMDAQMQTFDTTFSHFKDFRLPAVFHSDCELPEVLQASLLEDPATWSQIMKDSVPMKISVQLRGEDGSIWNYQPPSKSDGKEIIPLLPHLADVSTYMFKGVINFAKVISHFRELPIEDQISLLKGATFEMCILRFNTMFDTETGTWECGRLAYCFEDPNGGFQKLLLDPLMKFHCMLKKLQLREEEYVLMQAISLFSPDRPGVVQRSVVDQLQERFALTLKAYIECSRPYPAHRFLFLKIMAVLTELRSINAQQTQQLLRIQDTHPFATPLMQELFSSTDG

As for `CON(C)C(=O)Nc1ccc(Cl)c(Cl)c1`, the Potency result in experiment [1], in experiment [3], in experiment [5], in [6] and in [7] was “inactive” in each case. For the same molecule, the activation in [2] was -2.11% (inactive); in experiment [10] it was 0.565% (inactive). Besides, the molecule was classed as inactive in [4]. Moreover, the max response in experiment [8] was -15.9%; in [9] it was -0.419% (inactive); in experiment [12], -1.01% (inactive); in [13], -26.6% (inactive); in experiment [14], -2.77% (inactive). In addition, in experiment [11], the Potency is 35.5 µM (active).
For `CCOP(=S)(OCC)SCn1c(=O)oc2cc(Cl)ccc21`, the Potency result in experiment [1], in experiment [3], in experiment [5], in experiment [7] and in experiment [16] was “inactive” in each case. Also, the activity change % (negative = inhibition) in experiment [15] was -26.9% (inactive). For the same molecule, the activation in [10] was 2.68% (inactive). Moreover, the max response in [12] is -0.132% (inactive); in experiment [14] it was -28.2% (inactive).
Regarding `CC(C)OC(=O)C(O)(c1ccc(Br)cc1)c1ccc(Br)cc1`, the Potency result in [1] and in [17] was “inactive” throughout. Besides, the activation in [2] is -15% (inactive); in experiment [11], 8.09% (inactive). Further, the max response is -7.97% (inactive) in [13] and -24.4% (inactive) in experiment [14]. In experiment [16], the Potency was 70.8 µM (active).
`CC1(C)C(C(=O)OC(C#N)c2cccc(Oc3ccccc3)c2)C1(C)C` (stereo not given): the Potency entry in [1], in [19], in experiment [6], in experiment [17] and in [16] was “inactive” each time. For the same molecule, the result in experiment [4] was inactive. For the same molecule, the max response is 27.8% in [18]; -18.6% in experiment [8]; -14.5% (inactive) in [9]; -0.276% (inactive) in experiment [12]; -19.4% (inactive) in [13]; -11.3% (inactive) in [14]. Besides, in experiment [15], the activity change % (negative = inhibition) was 2.17% (inactive). For the same molecule, the figures for the activation in experiment [10] and in [11] were -5.39% (inactive) and -0.509% (inactive), respectively.
On to `CCCCOC(=O)[C@@H](C)Oc1ccc(Oc2ccc(C#N)cc2F)cc1`, for which the Potency entry in experiment [1], in [3], in [5] and in experiment [6] was “inactive” in each case. The activation in experiment [2] is -11.2% (inactive); in experiment [11], -2.2% (inactive). The max response in experiment [8] was 13.4%; in experiment [12], 5.77% (inactive); in [13], -7.64% (inactive); in experiment [14], 2.82% (inactive); in [20] it was 1.04% (inactive). The activity change % (negative = inhibition) in experiment [15] is 0.16% (inactive).
With `Clc1ccc(C2(Cn3cncn3)CC(Br)CO2)c(Cl)c1` (stereo not given), the Potency entry in [1], in [3], in experiment [19], in [5], in [6] and in experiment [7] was “inactive” in each case. Moreover, the Potency entry in experiment [17] and in [16] was “inactive” in each case. In addition, the activation was -0.813% (inactive) in [2], 1.75% (inactive) in [10] and 0.536% (inactive) in experiment [11]. Moreover, the molecule was classed as inactive in experiment [4]. Also, the max response in [18] was 30.9%; in experiment [8], -1.33%; in experiment [12], 0.204% (inactive); in experiment [13], -3.86% (inactive); in [14], -20.3% (inactive). The activity change % (negative = inhibition) in experiment [15] is -0.525% (inactive).
